# Laboratory results published in PubChem BioAssay (EPA / NIEHS).
# Inconclusive results are not listed. Active and inactive are the calls of the source. Rule for the calls, unless noted: active = hit-call score of the fitted dose curve at least 0.9, where 1 is the maximum; inconclusive = response in the unintended direction; inactive = score below 0.9.
# Experiments:
# [1] = IUF_NPC2-5_cytotoxicity_72hr: Cytotoxicity Assessment at 72 hours in the Leibniz Research Institute for Environmental Medicine (IUF) Neural Progenitor Cell Migration and Differentiation Assay for Cytotoxicity (NPC2-5) (AID 2284306);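 note: LDH release into supernatant measured by resorufin fluorescence marking membrane damage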
# Outline: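 Membrane integrity loss was scored from fluorescence (RFU) of resorufin generated by LDH in culture supernatant, 72 h after dosing. Differentiating human progenitor spheres received seven serial compound concentrations alongside a solvent control.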
# [2] = IUF_NPC2-5_cytotoxicity_120hr: Cytotoxicity Assessment at 120 hours in the Leibniz Research Institute for Environmental Medicine (IUF) Neural Progenitor Cell Migration and Differentiation Assay (NPC2-5) (AID 2284307);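 for AC50: LDH released into supernatant as membrane damage marker via resorufin fluorescence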
# Outline: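 hNPC spheres on PDL/laminin, N2 medium, 37C; 7 concs + solvent control, DMSO ≤0.1%; 5-day exposure, half medium changed day 3. LDH in supernatant at 120 h, resazurin→resorufin fluorescence, gain-of-signal.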
# [3] = IUF_NPC2-5_cell_number_120hr: Cell Number Assessment at 120 hours in the Leibniz Research Institute for Environmental Medicine (IUF) Neural Progenitor Cell Migration and Differentiation Assay (NPC2-5) (AID 2284308; active = hit-call score of the fitted dose curve at least 0.9, where 1 is the maximum; inactive = score below 0.9;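 note: count of Hoechst-stained nuclei in migration zone around plated human neural progenitor spheres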)
# Outline: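 Hoechst-stained nuclei within the migration area were counted by automated high content imaging after 120 h. Single hNPC spheres differentiated on poly-D-lysine/laminin in DMEM/F12 (3:1) with 1% N2, compound present throughout, DMSO ≤0.1%.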
# [4] = CCTE_Mundy_HCI_iCellGluta_NOG_NeuriteLength: CCTE's Neurite Outgrowth Assay in iCellGluta cells for Neurite Length, Mundy Lab (AID 2284318)
# Outline: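 Automated high-content imaging of betaIII-tubulin (Alexa Fluor-488) and Hoechst-stained cells gave neurite length, normalized to the DMSO baseline.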
# [5] = TAMU_PeakParms_SingleDonor1434_Asystole: Texas A&M University (TAMU) 1.5-hr Human Induced Pluripotent Stem Cell (iPSC)-derived Cardiomyocytes Calcium (Ca+2) Flux Assay for Cardiotoxicity: Asystole (quiescence of beating) (AID 2284328)
# Outline: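 Average Ca2+-flux peak frequency (beats/s) was recorded in single-donor iPSC-derived cardiomyocytes after 90 min exposure (0.2–100 uM final, 0.5% DMSO). Asystole POD set as EC95 against DMSO, no preprocessing.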
# [6] = IUF_NPC1_cytotoxicity_72hr: Cytotoxicity Assessment at 72 hours in the Leibniz Research Institute for Environmental Medicine (IUF) Neural Progenitor Cell Proliferation Assay (NPC1) (AID 2284332);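 note: rising LDH signal means more cytotoxicity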
# Outline: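 Human fetal neural progenitor spheres (0.3 mm) in EGF/FGF proliferation medium, 37C, exposed 72 h without renewal. LDH release in supernatant read by resorufin fluorescence; gain of signal scored relative to dynamic range.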
# [7] = CCTE_Deisenroth_5AR_NBTE_donor: CCTE's 5alpha-reductase NanoBRET Target Engagement Assay […], Deisenroth Lab (AID 2284319; active = hit-call score of the fitted dose curve at least 0.9, where 1 is the maximum; inactive = score below 0.9); details: actives raise or lower the signal
# Outline: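 HEK293T cells transiently expressing SRD5A2-NanoLuc, exposed 5 h to chemicals (8 points, 10 nM - 29.9 uM), with testosterone tracer for the final 2 h. Donor luminescence at 460 nm read after Nano-Glo substrate plus extracellular NanoLuc inhibitor; bidirectional fit versus DMSO.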
# [8] = CCTE_Deisenroth_5AR_NBTE_acceptor: CCTE's 5alpha-reductase NanoBRET Target Engagement Assay - Autofluorescence Screen, Deisenroth Lab (AID 2284321; active = hit-call score of the fitted dose curve at least 0.9, where 1 is the maximum; inactive = score below 0.9;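 note: compound fluorescence in the acceptor channel under 460 nm excitation flags autofluorescence artifacts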); details: actives raise or lower the signal
# Outline: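 Autofluorescence check: ToxCast chemicals, nominal 100 uM, excitation 460 nm, n=3 runs. Acceptor fluorescence endpoint, bidirectional fit relative to DMSO. Parent assay in HEK293T, 5 h post-dose.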
# [9] = system: SRD5A2 (gene 6716); assay: CCTE_Deisenroth_5AR_NBTE_ratio: CCTE's 5alpha-reductase NanoBRET Target Engagement Assay - Ratio, Deisenroth Lab (AID 2284322; active = hit-call score of the fitted dose curve at least 0.9, where 1 is the maximum; inactive = score below 0.9); details: actives raise or lower the signal
# Outline: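 HEK293T transiently expressing SRD5A2-NanoLuc; cells exposed to chemical (8-point, 10 nM - 29.9 uM) for 5 h total, testosterone tracer added for final 2 h. NanoBRET acceptor/donor ratio (650/460 nm), bidirectional fit vs DMSO.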
# [10] = VALA_TUBHUV_Agonist_CellCount: Viability Assessment in the VALA Sciences human Umbilical Vein Endothelial Tubule Formation (TUBHUV) Agonism Assay (AID 2284309)
# Outline: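 HUVEC co-cultured 1:3 with HDF for 3 days in 10 ng/ml VEGF, then compounds added in VEGF medium for a further 3 days (72 h). Nuclear-stain/CD31 imaging cell count. Positive-direction fit versus 0.1% DMSO vehicle.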
# [11] = VALA_TUBIPS_Antagonist_TubuleLength: VALA Sciences human iPS-derived Endothelial Tubule Formation (TUBIPS) Antagonist Assay (AID 2284313)
# Outline: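 Cells grown 3 days with 10 ng/ml VEGF, then exposed to compounds in VEGF medium for another 3 days. After fixation, nuclear stain and CD31 immunofluorescence imaging gave mean total tubule length against 0.1% DMSO; suramin (100 uM) inhibition control.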
# [12] = VALA_MIGHUV2_WoundArea: VALA Sciences human Umbilical Vein Endothelial Cell Migration (MIGHUV) Assay, Area of Scratch Wound after Recovery (AID 2284316)
# Outline: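 HUVEC seeded at 9000 cells/well, scratched after 24 h; test chemical added within 30 min, 6-point concentration response in triplicate (0.1% DMSO vehicle). After 24 h wound recovery, cells fixed and Hoechst-stained nuclei in wound area imaged; Cytochalasin D reference control.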
# [13] = VALA_TUBHUV_Antagonist_TubuleLength: VALA Sciences human Umbilical Vein Endothelial Tubule Formation (TUBHUV) Antagonism Assay (AID 2284325)
# Outline: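 HUVEC–HDF co-culture (1:3) pre-grown 3 days with 10 ng/ml VEGF, then 3 days with compound plus VEGF. Fixed, nuclear and CD31 stained; total tubule length by imaging versus 0.1% DMSO; suramin 100 uM positive control.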
# [14] = VALA_TUBIPS_Antagonist_CellCount: Viability Assessment in the VALA Sciences human iPS-derived Endothelial Tubule Formation (TUBIPS) Antagonism Assay (AID 2284335)
# [15] = VALA_TUBIPS_Agonist_TubuleLength: VALA Sciences human iPS-derived Endothelial Tubule Formation (TUBIPS) Agonism Assay (AID 2284311)
# Outline: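 Human iPS-derived endothelial cells were exposed to compound for 72 h. Tubule formation was imaged by high-content fluorescence and scored as gain of signal relative to DMSO vehicle (agonist mode).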
# [16] = VALA_MIGHUV2_Bcatenin: VALA Sciences human Umbilical Vein Endothelial Cell Migration (MIGHUV) Assay, Nuclear Translocation of beta-Catenin after Recovery (AID 2284315)
# Outline: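 HUVEC (4000 cells/well) scratch-wounded, dosed within 30 min over 6 concentrations in triplicate, recovered 24 h. After fixation, Hoechst and anti-beta-catenin immunofluorescence imaged for nuclear CTNB. Gain of signal versus 0.1% DMSO.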
# [17] = VALA_MIGHUV1_ScratchOnly_WoundArea: VALA Sciences human Umbilical Vein Endothelial Cell Migration (MIGHUV) Assay, Area of Scratch Wound Inhibited Recovery (AID 2284336)
# Outline: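 HUVEC monolayers (9000 cells/well) were scratched after 24 h, dosed within 30 min (six concentrations, triplicate, 0.1% DMSO), allowed 24 h recovery, then fixed. Hoechst-stained nuclei in the wound imaged; cytochalasin D as reference.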
smiles,measurement,setting,value
CCCCC(CC)COC(=O)c1ccccc1C(=O)OCC(CC)CCCC (stereo not drawn),outcome,[1],inactive
same,outcome,[2],inactive
same,outcome,[3],inactive
same,AC50,[4],36.1 µM (active)
same,outcome,[5],inactive
same,outcome,[6],inactive
COc1ccc(C(c2ccc(OC)cc2)C(Cl)(Cl)Cl)cc1,outcome,[7],inactive
same,outcome,[8],inactive
same,outcome,[9],inactive
CC(C)(C)c1ccc(CSc2cnn(C(C)(C)C)c(=O)c2Cl)cc1,outcome,[1],inactive
same,outcome,[2],inactive
same,outcome,[3],inactive
same,AC50,[10],20.3 µM (active)
same,outcome,[11],inactive
same,AC50,[12],7.5 µM (active)
same,AC50,[4],0.15 µM (active)
same,outcome,[13],inactive
same,outcome,[6],inactive
same,outcome,[14],inactive
CCOc1cc(Oc2ccc(C(F)(F)F)cc2Cl)ccc1[N+](=O)[O-],outcome,[1],inactive
same,outcome,[2],inactive
same,outcome,[3],inactive
same,AC50,[4],73.7 µM (active)
same,outcome,[6],inactive
Cc1ccc(-c2c(Cl)nc(C#N)n2S(=O)(=O)N(C)C)cc1,outcome,[1],inactive
same,AC50,[2],33 µM (active)
same,AC50,[3],13.2 µM (active)
same,AC50,[4],32.6 µM (active)
same,outcome,[6],inactive
N#Cc1nn(-c2c(Cl)cc(C(F)(F)F)cc2Cl)c(N)c1S(=O)C(F)(F)F (stereo not drawn),outcome,[1],inactive
same,outcome,[2],inactive
same,AC50,[3],14.2 µM (active)
same,outcome,[15],inactive
same,outcome,[11],inactive
same,outcome,[16],inactive
same,outcome,[4],inactive
same,outcome,[13],inactive
same,outcome,[6],inactive
same,outcome,[17],inactive
CO/C=C(/C(=O)OC)c1ccccc1Oc1cc(Oc2ccccc2C#N)ncn1,outcome,[1],inactive
same,outcome,[2],inactive
same,outcome,[3],inactive
same,AC50,[4],18.9 µM (active)
same,outcome,[6],inactive
CCOC(=O)CC(SP(=S)(OC)OC)C(=O)OCC (stereo not drawn),outcome,[2],inactive
same,outcome,[3],inactive
same,AC50,[4],2.98 µM (active)
same,outcome,[6],inactive
C=CC1(C)OC(=O)N(c2cc(Cl)cc(Cl)c2)C1=O (stereo not drawn),outcome,[1],inactive
same,outcome,[2],inactive
same,outcome,[3],inactive
same,AC50,[4],19.4 µM (active)
same,outcome,[6],inactive
